Results: PubChem BioAssay (NCATS)
Several values for one entry are separate records, joined by “and”; a condition that tells them apart may be missing. Equal entries are not always repeated. Records with an inconclusive call do not appear. A call without a number means that no potency is given here. Activity calls are given as the source filed them. The call rests on the fitted dose curve; in most records, active means well fitted cell-killing curve with a large enough effect; inconclusive means small, poorly fitted or top-dose-only effect, or effect the other way; inactive means flat fitted curve, though single readings scatter.

These compounds were tested on SKOV3 (assay: Primary qHTS to identify gynecologic anti-cancer compounds using libraries of approved drugs and bioactive compounds (AID 1345084; further: nearly all actives have a fitted effect of over 55% in size)). Settings: Gynecologic cancer cell panel viability, ATPlite luminescence, 48 h; series mostly up to 57.5 µM.
Outline: (§1)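 In this quantitative HTS, cell killing is estimated from loss of ATP-dependent luciferase light. Cells see five compound concentrations over a 48 h exposure.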
Potency means the concentration at half of the fitted maximal effect.

Compound | Potency
CCCCCCCCCCCCCCCCCC(=O)OCC(O)CO (configuration not stated) | inactive
CCCOC(C(=O)OC1CCN(C)CC1)(c1ccccc1)c1ccccc1 | inactive
CO/N=C1\CN(c2nc3c(cc2F)c(=O)c(C(=O)O)cn3C2CC2)CC1CN (configuration not stated) | inactive
COc1cc2c(cc1OC)C(C(C(=O)N(CCc1ccc(OC)c(OC)c1OC)CCc1ccc(OC)c(OC)c1OC)c1ccccc1)=NCC2 (configuration not stated) | inactive
Oc1c(Cl)cc(Cl)cc1Sc1cc(Cl)cc(Cl)c1O | inactive
Cc1ccc(O)c2ncccc12 | inactive
O=C(Nc1ccc(Oc2ccc(Cl)cc2)c(Cl)c1)c1cc(I)cc(I)c1O | inactive
CC(=O)[C@H]1CC[C@H]2[C@@H]3C[C@H](C)C4=CC(=O)CC[C@]4(C)[C@H]3[C@@H](O)C[C@]12C | inactive
O=C(OCC(O)CO)c1ccccc1Nc1ccnc2cc(Cl)ccc12 (configuration not stated) | inactive
O=C1OCCN1/N=C/c1ccc([N+](=O)[O-])o1 | inactive
Oc1ccc(O)cc1 | inactive
C[C@]12C=CC(=O)C=C1CC[C@@H]1[C@@H]2[C@@H](O)C[C@@]2(C)[C@H]1CC[C@]2(O)C(=O)CO | inactive
COc1cccc2c1C(=O)c1c(O)c3c(c(O)c1C2=O)C[C@@](O)(C(=O)CO)C[C@@H]3O[C@H]1C[C@H](N)[C@H](O)[C@H](C)O1 | 2.82 µM (active)
COC1=CC(=O)C[C@@H](C)[C@]12Oc1c(Cl)c(OC)cc(OC)c1C2=O | inactive
CC(CCc1ccccc1)NCC(O)c1ccc(O)c(C(N)=O)c1 (configuration not stated) | inactive
C[C@]12CC[C@@H]3c4ccc(O)cc4CC[C@H]3[C@@H]1C[C@@H](O)[C@@H]2O | inactive
OC[C@H]1O[C@@H](n2cnc3c(=S)nc[nH]c32)[C@H](O)[C@@H]1O | inactive
CCCCOc1ccc(OCCCN2CCOCC2)cc1 | inactive
CC(C)n1nc(-c2cc3cc(O)ccc3[nH]2)c2c(N)ncnc21 | 1 µM (active) and 631 nM (active)
CC(=O)Oc1ccc2c(c1)CC[C@@H]1[C@@H]2CC[C@]2(C)[C@@H](O)CC[C@@H]12 | inactive
CC(Cc1cccc(C(F)(F)F)c1)NCCOC(=O)c1ccccc1 (configuration not stated) | inactive

Each compound was assayed on Tov-21-G in the same assay as above. Settings: Gynecologic cancer cell panel viability, ATPlite luminescence, 48 h; series mostly up to 57.5 µM.
Outline: as §1

Compound | Potency
CCCCCCCCCCCCCCCCCC(=O)OCC(O)CO (configuration not stated) | inactive
CN1[C@@H]2CC[C@H]1CC(OC(=O)c1c[nH]c3ccccc13)C2 (some centres not stated) | inactive
CCCOC(C(=O)OC1CCN(C)CC1)(c1ccccc1)c1ccccc1 | inactive
CO/N=C1\CN(c2nc3c(cc2F)c(=O)c(C(=O)O)cn3C2CC2)CC1CN (configuration not stated) | inactive
COc1cc2c(cc1OC)C(C(C(=O)N(CCc1ccc(OC)c(OC)c1OC)CCc1ccc(OC)c(OC)c1OC)c1ccccc1)=NCC2 (configuration not stated) | inactive
Oc1c(Cl)cc(Cl)cc1Sc1cc(Cl)cc(Cl)c1O | inactive
O=C1c2ccccc2C(=O)C1c1ccccc1 | inactive
Cc1ccc(O)c2ncccc12 | inactive
O=C(Nc1ccc(Oc2ccc(Cl)cc2)c(Cl)c1)c1cc(I)cc(I)c1O | inactive
CC(=O)[C@H]1CC[C@H]2[C@@H]3C[C@H](C)C4=CC(=O)CC[C@]4(C)[C@H]3[C@@H](O)C[C@]12C | inactive
O=C(OCC(O)CO)c1ccccc1Nc1ccnc2cc(Cl)ccc12 (configuration not stated) | inactive
CCN1CCC[C@H]1CNC(=O)c1c(OC)ccc(Br)c1OC | inactive
CC(C)COC(=O)c1ccc(N)cc1 | inactive
O=C1OCCN1/N=C/c1ccc([N+](=O)[O-])o1 | inactive
Oc1ccc(O)cc1 | inactive
C[C@]12C=CC(=O)C=C1CC[C@@H]1[C@@H]2[C@@H](O)C[C@@]2(C)[C@H]1CC[C@]2(O)C(=O)CO | inactive
O=C1OC(c2ccc(O)cc2)(c2ccc(O)cc2)c2ccccc21 | inactive
NCCc1ccn[nH]1 | inactive
C#C[C@]1(O)CC[C@H]2[C@@H]3CCc4cc(OC5CCCC5)ccc4[C@H]3CC[C@@]21C | inactive
CCCCC1=NC2(CCCC2)C(=O)N1Cc1ccc(-c2ccccc2-c2nn[nH]n2)cc1 | inactive
O=C(CCN1CCC(c2ccccc2)C1)c1ccc2c(c1)OCCO2 (configuration not stated) | inactive
C=CCc1ccc(O)c(OC)c1 | inactive
C[C@]12CC[C@@H]3c4ccc(O)cc4CC[C@H]3[C@@H]1C[C@@H](O)[C@@H]2O | inactive
O=c1[nH]c(=O)n([C@H]2CCCO2)cc1F | inactive
C[C@]12CC[C@H]3[C@@H](CCC4=CC(=O)CC[C@@]43C)[C@@H]1CC[C@@H]2C(=O)CO | inactive
CC(=O)OCC(=O)NCCCOc1cccc(CN2CCCCC2)c1 | inactive
